# Source: PubChem BioAssay
# A number with no mark means an inactive call. For some assays here: Results with a measured potency or affinity are listed apart. Active and inactive are the calls of the source. Unless noted, no rule for the calls is given here.
# Tests used:
# [1] = antimalarial activity against Dd2 strain (AID 2302;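 active = growth inhibition above 50% at the single 2 µM test dose, taken to imply half-maximal potency below 2 µM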;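 also: 0% = DMSO untreated growth and 100% = chloroquine plus artemisinin killed control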); conditions: P. falciparum Dd2 in RBCs, LDH growth readout, 72 h; at 2 µM; active compounds read high
# [2] = HepG2 cytotoxicity, primary screen, cytotoxicity control for P. falciparum antimalarial project, cell-based, ATP luminescence (AID 2303;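 active = inhibition above 50%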;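 also: 0% = DMSO wells and 100% = digitonin-killed cells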); conditions: HepG2 viability, 24-48 h, at 10 µM, active compounds read high
# [3] = target: L-lactate dehydrogenase (Plasmodium falciparum (isolate CDC / Honduras)) (UniProt Q27743); test: PfLDH activity inhibition – cell lysate, 3D7 strain, counter-screen for P. falciparum growth inhibition project (AID 2304);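 also: 0% = vehicle and 100% = reference inhibitor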; conditions: P. falciparum 3D7 crude extract, LDH APAD/NBT absorbance; at 2 µM; active compounds read high
# Chain of L-lactate dehydrogenase (Plasmodium falciparum (isolate CDC / Honduras)) (Q27743 whole entry, looked up): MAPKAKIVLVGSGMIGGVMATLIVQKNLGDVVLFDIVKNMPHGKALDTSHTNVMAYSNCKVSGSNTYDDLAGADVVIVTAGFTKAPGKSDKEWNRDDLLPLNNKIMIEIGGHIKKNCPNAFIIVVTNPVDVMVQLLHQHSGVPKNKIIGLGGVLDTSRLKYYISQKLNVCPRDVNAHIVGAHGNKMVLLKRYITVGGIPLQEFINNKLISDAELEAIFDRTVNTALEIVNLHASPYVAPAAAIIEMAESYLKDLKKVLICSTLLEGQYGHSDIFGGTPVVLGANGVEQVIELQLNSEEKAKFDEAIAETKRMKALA
# [4] = inhibition of 3D7 malaria parasite growth – strain 3D7 (AID 2306);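 also: 0% = DMSO wells and 100% = chloroquine plus artemisinin control wells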; conditions: P. falciparum 3D7 erythrocytic growth, LDH absorbance, 72 h; at 2 µM; active compounds read high
# [5] = target: Calcium-dependent protein kinase 1 (Plasmodium falciparum (isolate 3D7)) (UniProt P62344); test: PfCDPK1 kinase inhibitors, biochemical, TCAMS library (AID 1159585; cut-off not given, nearly all actives have IC50 up to about 0.98 µM;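 also: inhibitors leave more ATP so luminescence rises with inhibition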); conditions: recombinant PfCDPK1, Kinase-Glo ATP depletion luminescence
# Chain of Calcium-dependent protein kinase 1 (Plasmodium falciparum (isolate 3D7)) (P62344 whole entry, looked up): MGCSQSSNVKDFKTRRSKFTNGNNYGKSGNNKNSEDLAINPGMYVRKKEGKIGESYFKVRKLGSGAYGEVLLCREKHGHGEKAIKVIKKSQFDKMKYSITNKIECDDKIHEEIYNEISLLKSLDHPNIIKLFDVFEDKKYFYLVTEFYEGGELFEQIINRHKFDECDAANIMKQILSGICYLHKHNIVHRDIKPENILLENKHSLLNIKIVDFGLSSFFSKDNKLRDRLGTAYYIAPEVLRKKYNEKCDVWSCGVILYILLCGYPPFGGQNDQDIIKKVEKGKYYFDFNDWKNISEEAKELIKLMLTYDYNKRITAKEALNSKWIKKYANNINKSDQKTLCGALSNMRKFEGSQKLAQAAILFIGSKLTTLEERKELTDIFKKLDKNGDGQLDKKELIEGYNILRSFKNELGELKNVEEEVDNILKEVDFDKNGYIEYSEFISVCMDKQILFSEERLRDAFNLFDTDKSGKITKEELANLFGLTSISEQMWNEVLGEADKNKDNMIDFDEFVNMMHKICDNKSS
# [6] = target: Plasmodium falciparum protein kinase 6 (PK6, PF3D7_1337100) (UniProt Q8IDW1); test: PfPK6 kinase inhibitors, biochemical, TCAMS library (AID 1159586); conditions: recombinant PfPK6, Kinase-Glo ATP depletion luminescence
# Chain of Plasmodium falciparum protein kinase 6 (PK6, PF3D7_1337100) (Q8IDW1 1-305): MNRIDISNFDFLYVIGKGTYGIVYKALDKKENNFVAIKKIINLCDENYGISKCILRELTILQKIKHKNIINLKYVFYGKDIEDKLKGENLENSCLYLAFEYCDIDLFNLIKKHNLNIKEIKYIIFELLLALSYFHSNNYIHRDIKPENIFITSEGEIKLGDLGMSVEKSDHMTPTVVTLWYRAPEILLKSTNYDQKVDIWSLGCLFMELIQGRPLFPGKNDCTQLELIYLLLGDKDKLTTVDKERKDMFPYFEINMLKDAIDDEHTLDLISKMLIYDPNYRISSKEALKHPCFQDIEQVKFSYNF
# [7] = target: Protein kinase 7 (PK7), Plasmodium falciparum 3D7 (PF3D7_0213400) (UniProt Q7YTF7); test: inhibition of Plasmodium PK7 catalytic activity – biochemical, TCAMS antimalarial set, Kinase-Glo luminescence (AID 1159587); conditions: recombinant PfPK7, Kinase-Glo ATP depletion luminescence
# Chain of Protein kinase 7 (PK7), Plasmodium falciparum 3D7 (PF3D7_0213400) (Q7YTF7 1-343): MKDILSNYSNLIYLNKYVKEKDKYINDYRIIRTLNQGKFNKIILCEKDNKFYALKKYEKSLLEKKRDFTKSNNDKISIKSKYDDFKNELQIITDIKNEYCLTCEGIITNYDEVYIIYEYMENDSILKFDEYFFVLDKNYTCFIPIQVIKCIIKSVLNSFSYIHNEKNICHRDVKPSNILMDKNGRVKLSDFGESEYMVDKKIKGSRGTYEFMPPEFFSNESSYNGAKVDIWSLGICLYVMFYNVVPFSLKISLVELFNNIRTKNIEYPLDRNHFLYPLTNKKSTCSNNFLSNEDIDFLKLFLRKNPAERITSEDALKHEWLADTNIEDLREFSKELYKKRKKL
# [8] = target: Calcium-dependent protein kinase 4 (Plasmodium falciparum (isolate 3D7)) (UniProt Q8IBS5); test: PfCDPK4 kinase inhibitors, biochemical, TCAMS library (AID 1159588; cut-off not given, nearly all actives have IC50 up to about 0.91 µM); conditions: recombinant PfCDPK4, Kinase-Glo ATP depletion luminescence
# Chain of Calcium-dependent protein kinase 4 (Plasmodium falciparum (isolate 3D7)) (Q8IBS5 whole entry, looked up): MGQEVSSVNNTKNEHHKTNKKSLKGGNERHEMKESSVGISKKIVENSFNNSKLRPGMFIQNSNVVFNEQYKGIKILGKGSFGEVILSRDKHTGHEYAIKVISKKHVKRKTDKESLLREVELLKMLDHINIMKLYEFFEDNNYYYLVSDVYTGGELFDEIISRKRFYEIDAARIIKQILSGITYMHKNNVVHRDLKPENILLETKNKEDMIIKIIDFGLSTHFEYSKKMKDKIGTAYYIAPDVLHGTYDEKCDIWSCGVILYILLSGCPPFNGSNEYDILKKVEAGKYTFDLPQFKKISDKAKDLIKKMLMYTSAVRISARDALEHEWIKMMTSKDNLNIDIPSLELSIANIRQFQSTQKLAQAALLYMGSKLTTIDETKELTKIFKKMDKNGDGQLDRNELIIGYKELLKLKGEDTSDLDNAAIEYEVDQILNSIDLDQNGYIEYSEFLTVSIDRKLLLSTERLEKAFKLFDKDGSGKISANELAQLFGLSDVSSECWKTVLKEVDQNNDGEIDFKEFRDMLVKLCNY
Structure (SMILES),growth inhibition [1],inhibition [2],inhibition [3] [%],growth inhibition [4],outcome [5],outcome [6],outcome [7],outcome [8]
NC(=NCc1ccc(O)cc1)Nc1nc(-c2ccc(OCCCn3ccnc3)cc2)cs1,89% (active),13%,2,102% (active),inactive,inactive,inactive,inactive
COc1cc2nccc(Nc3cccc(Oc4ccccc4)c3)c2cc1OC,95% (active),25%,-2,102% (active),inactive,inactive,inactive,inactive
Nc1nc(N)c2c(ccc3c2ccn3Cc2cccc3ccccc23)n1,95% (active),65% (active),-3,99% (active),inactive,inactive,inactive,inactive
O=C(C=Cc1ccc(Cl)c(Cl)c1)NCCCCCN1CCCC(CCCNC(=O)c2sc3ccccc3c2Cl)C1 (stereo not given),32%,82% (active),-3,88% (active),inactive,inactive,inactive,inactive
CCNc1cc(C(=O)N[C@@H](Cc2ccccc2)[C@H](O)CNC2(CC)CC2)cc(N2CCCCS2(=O)=O)c1,94% (active),59% (active),0,97% (active),inactive,inactive,inactive,inactive
O=C(O)C[C@H](NC(=O)[C@@H]1CCCN1C(=O)c1cccc(-c2ccc(Cl)c(Cl)c2)c1)C(=O)O,0%,-1%,0,84% (active),inactive,inactive,inactive,inactive
Cc1[nH]c2ccc(C#N)cc2c(=O)c1Br,61% (active),2%,-1,91% (active),inactive,inactive,inactive,inactive
Cc1cccc(Nc2nc(N)c3ccccc3n2)c1,49%,1%,3,99% (active),inactive,inactive,inactive,inactive
CCN(CC)CC#Cc1ccc2[nH]c(C)c(Cl)c(=O)c2c1,95% (active),11%,-6,96% (active),inactive,inactive,inactive,inactive
CCN(CC)CCN(Cc1ccc(-c2ccc(C(F)(F)F)cc2)cc1)C(=O)Cn1c(CCc2cc(F)cc(F)c2F)nc(=O)c2ccccc21,77% (active),36%,1,101% (active),inactive,inactive,inactive,inactive
CCCOC(=O)c1ccc(OCCCON2C(N)=NC(N)=NC2(C)C)cc1,97% (active),61% (active),6,95% (active),inactive,inactive,inactive,inactive
CC(=O)Nc1ccc(OCCCCN(Cc2ccccc2C(F)(F)F)c2ccc(C#N)c(C(F)(F)F)c2)cc1,47%,-3%,1,80% (active),inactive,inactive,inactive,inactive
COc1ccc2nccc(NC(=O)CNCc3ccc(-c4ccccc4)cc3)c2c1,35%,11%,-4,101% (active),inactive,inactive,inactive,inactive
O=S(=O)(NC1CCN(c2ccnc3cc(Cl)ccc23)C1)c1cccs1 (stereo not given),76% (active),6%,-4,102% (active),inactive,inactive,inactive,inactive
Cc1noc(C)c1-c1cccc(CNCc2ccc(-c3ccc(-c4nc5ccc(F)cc5[nH]4)cc3)cc2)c1,92% (active),23%,4,102% (active),inactive,inactive,inactive,inactive
O=C(Nc1cccc(C(F)(F)F)c1)c1ccc(S(=O)(=O)NCC2CCCN(CC3CCCCC3)C2)cc1 (stereo not given),9%,26%,-4,95% (active),inactive,inactive,inactive,inactive
COc1cc(C(=O)NCCCN2CCN(c3cc(Cl)ccc3OC)CC2)ccc1-c1nc2cc(Cl)c(Cl)cc2[nH]1,99% (active),12%,-3,102% (active),inactive,inactive,inactive,inactive
COc1cc2c(c(Cl)c1OC)CCN(C(=O)C(F)(F)F)CC2c1ccccc1 (stereo not given),101% (active),7%,8,101% (active),inactive,inactive,inactive,inactive
COc1ccc2nccc([C@@H](O)CN3CCC(NCc4ccc5nc[nH]c(=O)c5c4)CC3)c2c1,4%,12%,-13,99% (active),inactive,inactive,inactive,inactive
Cc1ccc(C(NC(=O)Cc2ccccc2)c2ccc3cccnc3c2O)cc1 (stereo not given),77% (active),47%,6,94% (active),inactive,inactive,inactive,inactive

Structure (SMILES),growth inhibition [1],inhibition [2],inhibition [3] [%],growth inhibition [4],outcome [5],outcome [6],outcome [7],outcome [8]
O=C(Nc1ccccc1)N(Cc1ccc(-c2ccc(CNC3CCCC3)cc2)cc1)C1CCN(Cc2ccccc2)CC1,61% (active),34%,-5,100% (active),inactive,inactive,inactive,inactive
CN(C)CCNCc1ccc(-c2ccc3c(Nc4ccc(F)cc4Cl)ccnc3c2)o1,100% (active),31%,-9,100% (active),inactive,inactive,inactive,inactive
COc1cc(CNC(=S)NN=C(C)c2ccccn2)cc(OC)c1OC,92% (active),45%,-4,99% (active),inactive,inactive,inactive,inactive
Cn1c(Nc2cc(C(C)(C)C)on2)nc2cc(Nc3ccnc(Nc4ccc(CS(C)(=O)=O)cc4)n3)ccc21,68% (active),37%,-1,101% (active),inactive,inactive,inactive,inactive
O=C(Nc1ccccc1)N1CCOC(CCN2CCC(F)(F)CC2)(c2ccc(Cl)c(Cl)c2)C1 (stereo not given),100% (active),20%,3,102% (active),inactive,inactive,inactive,inactive
O=[N+]([O-])c1cc2c(cc1C=NNc1nc(Nc3ccccc3)nc(Nc3ccccc3)n1)OCO2,46%,-8%,-2,98% (active),inactive,inactive,inactive,inactive
CCc1cccc(-n2nc(OCC(=O)NC3CCCC3)c3cccnc32)c1,13%,2%,-4,94% (active),inactive,inactive,inactive,inactive
O=C(/C=C/c1ccc(Cl)cc1)Nc1ccc2nc(CN3CCCC3)ccc2c1,30%,47%,-2,85% (active),inactive,inactive,inactive,inactive
CCCCn1c(Sc2ccc(C#N)c([N+](=O)[O-])c2)nnc1-c1cc(OC)cc(OC)c1,70% (active),7%,2,94% (active),inactive,inactive,inactive,inactive
CS(=O)(=O)c1ccc(-c2cncc(Nc3cccc([N+](=O)[O-])c3)c2)cc1,70% (active),6%,-1,97% (active),inactive,inactive,inactive,inactive
CCOCc1cnc(C)nc1NCC(=O)c1c(C)[nH]c2cc(C)ccc12,76% (active),8%,4,89% (active),inactive,inactive,inactive,inactive
O=C(Nc1cccc(-c2cccc(-c3nc4ccc(F)cc4[nH]3)c2)c1)c1ccoc1,35%,36%,5,98% (active),inactive,inactive,inactive,inactive
CCOc1ccc(OCCCON2C(N)=NC(N)=NC2(C)C)cc1,94% (active),63% (active),-9,97% (active),inactive,inactive,inactive,inactive
CCc1ccc(CN2CCC(CNC(=O)c3cc(-c4ccccc4Cl)cs3)C2)cc1 (stereo not given),0%,14%,-2,98% (active),inactive,inactive,inactive,inactive
COc1cc(F)c2nccc([C@@H](O)CN3CC[C@@H](NC(=O)OCc4ccccc4)[C@@H](F)C3)c2c1,100% (active),44%,2,99% (active),inactive,inactive,inactive,inactive
CC(=O)Nc1cccc(CNc2cc(C)nc(Nc3ccc(C)cc3)n2)c1,23%,18%,0,82% (active),inactive,inactive,inactive,inactive
Cc1ccc(NC(=O)C2CCC2)cc1-c1ccc(C(=O)NCC2CC2)cc1,3%,13%,3,98% (active),inactive,inactive,inactive,inactive
COc1ccccc1C(C)NCC(=O)Nc1ccccc1Sc1ccccc1 (stereo not given),7%,-7%,-1,89% (active),inactive,inactive,inactive,inactive
Clc1cc(Cl)cc(Nc2ccnc(Nc3cc(Cl)cc(Cl)c3)n2)c1,73% (active),11%,-1,99% (active),inactive,inactive,inactive,inactive
O=C(COc1cccc([N+](=O)[O-])c1)Nc1ccc(-c2nc3ccccc3[nH]2)cc1,5%,12%,7,99% (active),inactive,inactive,inactive,inactive
